PubChem BioAssay (NCATS)
“And” between values parts separate entries of the source, which are not always exact repeats. Equal entries are not always repeated. Inconclusive results are not listed. The source made the active and inactive calls. Unless noted, calls come from the whole dose curve; as a rule, active = well fitted curve in the direction sought with a large enough effect; inconclusive = small, poorly fitted or top-dose-only effect, or another doubt; inactive = no such curve, though single readings can be large; an effect the other way counts as inactive or inconclusive.

Key:
[1] = AP1 Signaling Pathway (AID 357; active = well fitted curve in either direction with a large enough effect, not every such curve was filed as active;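 note: ME-180 reporter cells stimulated with EGF at its EC50 level; % is set by controls: 0 for no effect and ±100 for the full control effect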); settings: ME-180 AP-1-bla reporter, EGF-induced, beta-lactamase ratio, 5 h; at 7.69 µM (top of the series) unless noted
Method in brief: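 Read-out was the 460nm/530nm emission ratio (excitation 405nm) after CCF4 loading for 2.5 hours at room temperature. Cells carried an AP-1-driven beta-lactamase reporter, were stimulated with EC50 EGF plus compound for 5 hours, and AC50 values came from titrations.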

[2] = Stat Signaling Pathway (AID 446; active = well fitted curve in either direction with a large enough effect, not every such curve was filed as active;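 note: ME-180 cervical cancer cells given 40 pM IL-6 alongside compound; SIE-controlled beta-lactamase reporter measured as 460/530 nm FRET emission ratio; % is set by controls: 0 for no effect and ±100 for the full control effect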); settings: ME-180 (cervical carcinoma) SIE beta-lactamase reporter, IL-6 stimulated, 5 h; at 7.69 µM (top of the series) unless noted
Method in brief: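 Overnight-plated ME-180 cells bearing a STAT Inducible Element beta-lactamase reporter; 5 h co-exposure to compound and 40 pM IL-6; values normalized to 300 pM IL-6 and 125 nM JAK inhibitor controls.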

[3] = target: Glucocorticoid receptor (Homo sapiens) (UniProt P04150); assay: GR-EFC Redistribution (AID 451; calls by dose curve; note: potency is the fitted concentration of half-maximal effect); settings: CHO-K1 GR-EFC translocation, beta-gal luminescence, 2 h
Glucocorticoid receptor (Homo sapiens), sequence (P04150 whole entry, looked up, the tested form may be a part): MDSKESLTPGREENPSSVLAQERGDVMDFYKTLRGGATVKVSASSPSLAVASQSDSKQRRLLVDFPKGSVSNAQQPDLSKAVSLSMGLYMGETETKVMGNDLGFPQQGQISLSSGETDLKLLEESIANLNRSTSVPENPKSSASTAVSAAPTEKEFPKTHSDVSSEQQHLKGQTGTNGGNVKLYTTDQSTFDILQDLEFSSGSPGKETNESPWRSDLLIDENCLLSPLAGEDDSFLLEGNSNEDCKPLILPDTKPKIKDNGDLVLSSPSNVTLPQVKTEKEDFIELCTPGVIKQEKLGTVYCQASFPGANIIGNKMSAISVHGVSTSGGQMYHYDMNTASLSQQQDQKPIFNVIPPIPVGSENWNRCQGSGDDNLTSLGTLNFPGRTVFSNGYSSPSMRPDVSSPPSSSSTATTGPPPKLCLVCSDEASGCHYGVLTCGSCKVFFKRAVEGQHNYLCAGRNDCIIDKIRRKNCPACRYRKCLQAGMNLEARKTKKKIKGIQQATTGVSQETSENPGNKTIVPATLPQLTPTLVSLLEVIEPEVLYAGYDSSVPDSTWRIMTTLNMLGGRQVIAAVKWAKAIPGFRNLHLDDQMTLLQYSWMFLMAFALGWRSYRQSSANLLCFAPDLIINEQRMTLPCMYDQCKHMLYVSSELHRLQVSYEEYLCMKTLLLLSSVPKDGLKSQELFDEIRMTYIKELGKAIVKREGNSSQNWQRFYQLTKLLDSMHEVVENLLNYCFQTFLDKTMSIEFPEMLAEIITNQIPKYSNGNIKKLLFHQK
Method in brief: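 Translocation of GR-ED fusion to nuclear EA restores b-gal, read by luminescence after 1 h room-temperature detection. Engineered CHO-K1 biosensor cells, 1,000/well, exposed 2 h at 37 C to titrations up to 46 uM final.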

[4] = target: Mitogen-activated protein kinase 10 (Mus musculus) (UniProt Q61831); assay: JNK3 AlphaScreen Assay (AID 530; active = well fitted curve in either direction with a large enough effect, not every such curve was filed as active;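 note: kinase came from lysate of stimulated human HepG2 cells; signal reports phosphorylation of biotinylated GST-cJun 1-79 at Ser73 with 10 µM ATP; % is set by controls: 0 for no effect and ±100 for the full control effect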)
Method in brief: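 qHTS titrations with 15 min compound pre-incubation before adding ATP (10 uM final). Read-out: AlphaScreen of Ser73-phosphorylated biotin-GST-cJun using HepG2 lysate JNK3 activated by IL-1β and TNFα.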

[5] = target: 3',5'-cyclic-AMP phosphodiesterase 4B (Homo sapiens) (UniProt Q07343); assay: qHTS Assay for Inhibitors of PDE-IV (AID 607; active = well fitted activation curve with a large enough effect in the main read-out, with a control signal flat, not every such curve was filed as active; note: % of control where 0% means no effect)
3',5'-cyclic-AMP phosphodiesterase 4B (Homo sapiens), sequence (Q07343 whole entry, looked up): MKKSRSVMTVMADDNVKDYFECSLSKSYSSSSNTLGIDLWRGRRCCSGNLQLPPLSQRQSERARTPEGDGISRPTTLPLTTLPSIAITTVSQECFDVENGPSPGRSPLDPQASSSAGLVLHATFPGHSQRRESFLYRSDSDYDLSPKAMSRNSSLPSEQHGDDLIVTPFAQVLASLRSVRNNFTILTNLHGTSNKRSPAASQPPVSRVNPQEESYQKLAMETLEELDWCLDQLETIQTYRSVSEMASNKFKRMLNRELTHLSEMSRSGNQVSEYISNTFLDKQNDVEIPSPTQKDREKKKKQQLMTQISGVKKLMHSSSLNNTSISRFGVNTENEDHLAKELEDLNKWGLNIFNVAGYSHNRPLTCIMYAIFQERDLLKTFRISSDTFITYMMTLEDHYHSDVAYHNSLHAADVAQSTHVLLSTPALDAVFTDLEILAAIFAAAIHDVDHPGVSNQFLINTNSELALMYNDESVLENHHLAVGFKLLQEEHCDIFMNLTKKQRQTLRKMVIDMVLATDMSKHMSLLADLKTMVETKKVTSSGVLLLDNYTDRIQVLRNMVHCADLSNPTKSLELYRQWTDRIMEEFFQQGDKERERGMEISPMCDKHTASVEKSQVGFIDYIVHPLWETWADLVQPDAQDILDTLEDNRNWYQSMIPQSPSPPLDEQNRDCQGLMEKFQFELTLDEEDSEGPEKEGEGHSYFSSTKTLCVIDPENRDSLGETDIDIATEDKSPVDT
Method in brief: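 Live HEK293 cells with a modified cyclic nucleotide-gated (CNG) channel report intracellular cAMP via membrane-potential dye fluorescence (ex 535/em 590 nm). Endogenous PDE-IV was targeted. Compounds were tested at up to 22.9 uM final; RO 20-1724 100 uM served as control.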

[6] = target: Cytochrome P450 2C9 (Homo sapiens) (UniProt P11712); assay: qHTS Assay for Inhibitors and Substrates of Cytochrome P450 2C9 (AID 883); note: % is set by controls: 0 for no effect and ±100 for the full control effect; nearly all actives have a fitted effect of over 60% in size
Cytochrome P450 2C9 (Homo sapiens), sequence (P11712 whole entry, looked up): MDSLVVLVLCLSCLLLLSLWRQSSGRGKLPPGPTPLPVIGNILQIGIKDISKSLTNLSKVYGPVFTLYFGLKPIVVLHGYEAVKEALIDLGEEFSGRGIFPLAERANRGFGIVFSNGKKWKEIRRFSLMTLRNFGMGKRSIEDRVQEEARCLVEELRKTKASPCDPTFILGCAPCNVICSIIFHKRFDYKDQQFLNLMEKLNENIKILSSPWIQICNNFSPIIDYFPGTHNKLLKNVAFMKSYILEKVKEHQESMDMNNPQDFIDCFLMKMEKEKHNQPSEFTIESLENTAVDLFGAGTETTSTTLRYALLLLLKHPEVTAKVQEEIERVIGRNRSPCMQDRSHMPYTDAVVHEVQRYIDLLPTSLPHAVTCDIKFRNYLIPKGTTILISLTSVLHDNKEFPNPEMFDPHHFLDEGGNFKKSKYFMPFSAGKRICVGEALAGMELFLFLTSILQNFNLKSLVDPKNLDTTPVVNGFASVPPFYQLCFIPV
Method in brief: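 Luminescent read-out of deoxyluciferin hydroxylation, normalized to 57uM sulphaphenazole (AC100). Reaction: 10nM enzyme, 100uM Luciferin-H (equal to KM), 25mM KPO4, 10 min compound preincubation, then 60 min with NADPH regeneration, both at 37C.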

[7] = target: Cytochrome P450 3A4 (Homo sapiens) (UniProt P08684); assay: qHTS Assay for Activators of Cytochrome P450 3A4 (AID 885); note: nearly all actives have a fitted effect of over 65% in size
Cytochrome P450 3A4 (Homo sapiens), sequence (P08684 whole entry, looked up): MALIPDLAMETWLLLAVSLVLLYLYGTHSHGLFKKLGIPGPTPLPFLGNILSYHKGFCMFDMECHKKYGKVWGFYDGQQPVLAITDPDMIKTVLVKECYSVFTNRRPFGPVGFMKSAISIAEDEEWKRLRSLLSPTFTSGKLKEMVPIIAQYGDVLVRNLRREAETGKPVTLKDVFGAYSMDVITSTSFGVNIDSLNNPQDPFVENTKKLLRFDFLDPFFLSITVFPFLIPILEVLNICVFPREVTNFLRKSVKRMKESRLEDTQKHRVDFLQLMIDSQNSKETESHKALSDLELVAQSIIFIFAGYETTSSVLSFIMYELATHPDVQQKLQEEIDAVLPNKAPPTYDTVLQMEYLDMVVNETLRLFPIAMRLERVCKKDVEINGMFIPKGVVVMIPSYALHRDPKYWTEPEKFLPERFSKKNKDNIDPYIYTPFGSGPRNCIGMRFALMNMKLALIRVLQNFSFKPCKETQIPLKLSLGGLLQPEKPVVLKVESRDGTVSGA
Method in brief: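 Using 20nM recombinant human CYP3A4 in potassium phosphate (200mM), substrate Luciferin-PPXE at 25uM, luminescent luciferin detection followed a 60-min RT NADPH reaction; data scaled to 57 uM ketoconazole.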

[8] = Primary qHTS for small molecule stabilizers of the endoplasmic reticulum resident proteome: Secreted ER Calcium Modulated Protein (SERCaMP) assay (AID 1508630); note: % is set by controls: 0 for no effect and ±100 for the full control effect
Method in brief: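 The SH-SY5Y reporter protocol was run at 3 concentrations up to 38.3 uM (primary) or 11 concentrations (follow-up): 16 h compound, 100 nM thapsigargin for 4 h, then extracellular luciferase luminescence.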

[9] = target: Cytochrome P450 1A2 (Homo sapiens) (UniProt P05177); assay: p450-cyp1a2 (AID 410; calls by dose curve; note: potency is the fitted concentration of half-maximal effect)
Cytochrome P450 1A2 (Homo sapiens), sequence (P05177 whole entry, looked up): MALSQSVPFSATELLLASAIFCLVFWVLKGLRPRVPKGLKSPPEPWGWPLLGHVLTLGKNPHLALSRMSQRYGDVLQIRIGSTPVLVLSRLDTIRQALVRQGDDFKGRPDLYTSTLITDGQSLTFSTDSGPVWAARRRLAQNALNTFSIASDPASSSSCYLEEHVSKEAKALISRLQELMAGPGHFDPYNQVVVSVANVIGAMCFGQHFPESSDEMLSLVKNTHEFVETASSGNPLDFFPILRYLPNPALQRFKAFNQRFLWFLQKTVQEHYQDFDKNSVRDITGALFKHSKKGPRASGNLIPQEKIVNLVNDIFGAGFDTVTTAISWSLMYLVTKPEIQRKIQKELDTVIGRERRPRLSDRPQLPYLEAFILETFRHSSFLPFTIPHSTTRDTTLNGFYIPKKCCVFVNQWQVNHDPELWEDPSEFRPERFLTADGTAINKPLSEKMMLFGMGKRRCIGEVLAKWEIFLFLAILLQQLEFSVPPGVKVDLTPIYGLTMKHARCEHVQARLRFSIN
Method in brief: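 O-Demethylation of luciferin 6' methyl ether by human CYP1A2 is monitored as luciferase luminescence. Substrate sits at Km (100uM); enzyme is 20nM. Values are scaled to 57 uM furafylline as maximal inhibition.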

[10] = target: Glucocorticoid receptor (Homo sapiens) (UniProt P04150); assay: GR-GFP Redistribution (AID 450;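 active = compounds whose dose series gives a full or clear partial fitted curve of increased nuclear translocation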; note: potency is the fitted concentration of half-maximal effect); settings: U2OS GR-GFP nuclear translocation, laser cytometry, 2 h
[11] = target: Cytochrome P450 3A4 (Homo sapiens) (UniProt P08684); assay: qHTS Assay for Inhibitors and Substrates of Cytochrome P450 3A4 (AID 884); note: % is set by controls: 0 for no effect and ±100 for the full control effect; nearly all actives have a fitted effect of over 50% in size
Method in brief: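 Luminescent readout of luciferin produced by CYP3A4 (20 nM) dealkylation of Luciferin-PPXE, 25 uM (its KM). NADPH-driven reaction ran 60 min at RT after 10 min compound preincubation; data scaled to 57 uM ketoconazole as 100% inhibition.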

[12] = target: Cytochrome P450 2D6 (Homo sapiens) (UniProt P10635); assay: qHTS Assay for Inhibitors and Substrates of Cytochrome P450 2D6 (AID 891);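 note: luciferin methyl ether substrate demethylated by CYP2D6 with NADPH regeneration; % is set by controls: 0 for no effect and ±100 for the full control effect; nearly all actives have a fitted effect of over 60% in size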
Method in brief: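 Luminescent read-out of luciferin formed by 5 nM human CYP2D6 demethylating 30 uM Luciferin-ME EGE (Km level) over 60 min at room temperature after NADPH regeneration addition. Data normalized to full inhibition by 1.43 uM quinidine.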

[13] = target: Cytochrome P450 2C19 (Homo sapiens) (UniProt P33261); assay: qHTS Assay for Inhibitors and Substrates of Cytochrome P450 2C19 (AID 899); note: % is set by controls: 0 for no effect and ±100 for the full control effect; nearly all actives have a fitted effect of over 60% in size
Method in brief: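 Luminescence readout of luciferin formed from 10uM Luciferin-H EGE (KM level) by 5 nM CYP2C19 in 50mM KPO4. 60 min NADPH-driven reaction at 37C after 10 min compound preincubation; data scaled to 57uM ketoconazole inhibition.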

[14] = Confirmation and Secondary Assay for Modulators of Hemoglobin Beta Chain Splicing at IVS2 654 locus (AID 910);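 note: HeLa cells stably carrying EGFP split by mutant beta-globin IVS2-654 intron; % of control where 0% means no effect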
Method in brief: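 Readout: per-well total peak green fluorescence (488 nm ex, 500–520 nm em) from objects 5–250 µm, reflecting correct splicing of an EGFP-654 reporter. Compounds were applied for 2 days at 37 °C to overnight-plated HeLa EGFP-654 cells; controls were DMSO and 500 nM IVS2-654 PNA.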

[15] = Confirmation and Secondary Assay for Modulators of Hemoglobin Beta Chain Splicing at IVS2 705 locus (AID 930);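 note: HeLa cells stably expressing the EGFP-705 splicing reporter; GFP fluorescence per well restored by corrected splicing of the IVS2-705 intron in EGFP; % of control where 0% means no effect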
Method in brief: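 HeLa cells stably carrying EGFP interrupted by mutant beta-globin intron 2 (IVS2-705) treated 2 days at 37C with compound; 500 nM antisense PNA as control. Correct splicing read as total peak GFP intensity per well by laser-scanning cytometry.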

[16] = qHTS Assay for Lipid Storage Modulators (AID 1519; calls by dose curve); settings: Drosophila S3 cells, BODIPY lipid droplet/cell ratio, laser cytometry, cells loaded with oleic acid
Method in brief: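 Cells seeded at 5,000 per well were treated with compounds over a concentration series and loaded with oleic acid (400 uM, as added). Lipid droplet fluorescence (488 nm excitation, 500-530 nm channel) was read by laser-scanning cytometry and normalized to 20 uM Triacsin C.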

[17] = target: Ubiquitin carboxyl-terminal hydrolase 1 (Homo sapiens) (UniProt O94782); assay: Inhibitors of USP1/UAF1: Pilot qHTS (AID 504865);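 note: rhodamine fluorescence freed from ubiquitin-rhodamine substrate followed over time; top concentration of the series differs between compounds; % is set by controls: 0 for no effect and ±100 for the full control effect; nearly all actives have a fitted effect of over 35% in size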
Method in brief: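 1nM USP1/UAF1 + cpd, 15 min RT; start w/ Ub-Rho 150nM final; kinetic FL 480/540 nm, 6 reads q60 s. Buffer 50mM HEPES pH 7.8, 0.5mM EDTA, 1mM TCEP, 0.01% Tween-20, 0.1 mg/ml BSA.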

[18] = target: DNA dC->dU-editing enzyme APOBEC-3G (Homo sapiens) (UniProt Q9HC16); assay: qHTS for inhibitors of Vif-A3G interactions: Validation (AID 588379); note: 0% is about no effect
Method in brief: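 Yellow fluorescence (Ex 488, Em 500-530) of Vif-coexpressing HeLa A3G-eYFP cells, scanned by Acumen cytometer, reports blocked A3G degradation. Cells plated at 700/well overnight at 37 deg C before compound addition, then a further overnight compound incubation at 37 deg C.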

[19] = target: Rap guanine nucleotide exchange factor 3 (Homo sapiens) (UniProt O95398); assay: Confirmatory qHTS for antagonist of cAMP-regulated guanine nucleotide exchange factor 3 (EPAC1) (AID 1645880);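 note: plate controls were DMSO only for no effect and full effect of the ATA control for full effect; nearly all actives have a fitted effect of over 55% in size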
Rap guanine nucleotide exchange factor 3 (Homo sapiens), sequence (O95398 whole entry, looked up): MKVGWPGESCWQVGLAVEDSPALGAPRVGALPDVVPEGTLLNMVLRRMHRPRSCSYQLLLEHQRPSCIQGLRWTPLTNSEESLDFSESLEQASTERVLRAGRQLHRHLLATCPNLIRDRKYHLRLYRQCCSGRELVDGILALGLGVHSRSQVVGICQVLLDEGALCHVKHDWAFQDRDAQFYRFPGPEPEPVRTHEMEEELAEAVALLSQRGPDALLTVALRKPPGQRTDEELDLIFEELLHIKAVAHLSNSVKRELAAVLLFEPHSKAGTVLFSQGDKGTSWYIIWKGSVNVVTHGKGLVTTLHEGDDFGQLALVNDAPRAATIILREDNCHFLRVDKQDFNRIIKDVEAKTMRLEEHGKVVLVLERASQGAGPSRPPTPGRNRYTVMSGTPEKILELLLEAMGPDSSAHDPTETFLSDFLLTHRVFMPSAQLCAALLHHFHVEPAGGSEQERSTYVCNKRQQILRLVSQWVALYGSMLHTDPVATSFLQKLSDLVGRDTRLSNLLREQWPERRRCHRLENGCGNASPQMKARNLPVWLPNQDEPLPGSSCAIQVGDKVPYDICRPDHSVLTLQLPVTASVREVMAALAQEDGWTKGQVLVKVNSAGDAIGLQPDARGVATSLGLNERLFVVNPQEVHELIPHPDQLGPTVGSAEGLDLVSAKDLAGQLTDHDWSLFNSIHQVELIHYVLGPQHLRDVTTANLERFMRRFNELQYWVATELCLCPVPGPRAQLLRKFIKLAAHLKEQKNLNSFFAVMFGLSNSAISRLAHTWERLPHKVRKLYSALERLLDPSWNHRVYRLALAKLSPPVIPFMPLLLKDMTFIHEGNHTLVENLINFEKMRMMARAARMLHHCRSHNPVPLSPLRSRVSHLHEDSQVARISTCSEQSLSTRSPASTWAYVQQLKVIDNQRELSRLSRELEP
Method in brief: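 Released BODIPY-GDP fluoresces less than Rap1-bound BODIPY-GDP; the signal is followed at 480/540 nm at 5-min intervals over 30 min, after 5 min at room temperature. Reactions contain 100 nM EPAC1, 250 nM RAP1B-BODIPY-GDP and 50 uM GDP; results are normalized to ATA and DMSO.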

[20] = target: Rap guanine nucleotide exchange factor 3 (Homo sapiens) (UniProt O95398); assay: Confirmatory qHTS for agonist of cAMP-regulated guanine nucleotide exchange factor 3 (EPAC1) (AID 1645881);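 note: EPAC1 catalysed release of BODIPY-GDP from Rap1B seen as fluorescence loss; 100% = effect of cAMP agonist control; nearly all actives have a fitted effect of over 75% in size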
[21] = target: Rap guanine nucleotide exchange factor 4 (Homo sapiens) (UniProt Q8WZA2); assay: Confirmatory qHTS for agonist of cAMP-regulated guanine nucleotide exchange factor 4 (EPAC2) (AID 1645884);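 note: nucleotide exchange releases bodipy-GDP from Rap1 and this lowers its fluorescence; % is set by controls: 0 for no effect and ±100 for the full control effect; nearly all actives have a fitted effect of over 65% in size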
Rap guanine nucleotide exchange factor 4 (Homo sapiens), sequence (Q8WZA2 whole entry, looked up): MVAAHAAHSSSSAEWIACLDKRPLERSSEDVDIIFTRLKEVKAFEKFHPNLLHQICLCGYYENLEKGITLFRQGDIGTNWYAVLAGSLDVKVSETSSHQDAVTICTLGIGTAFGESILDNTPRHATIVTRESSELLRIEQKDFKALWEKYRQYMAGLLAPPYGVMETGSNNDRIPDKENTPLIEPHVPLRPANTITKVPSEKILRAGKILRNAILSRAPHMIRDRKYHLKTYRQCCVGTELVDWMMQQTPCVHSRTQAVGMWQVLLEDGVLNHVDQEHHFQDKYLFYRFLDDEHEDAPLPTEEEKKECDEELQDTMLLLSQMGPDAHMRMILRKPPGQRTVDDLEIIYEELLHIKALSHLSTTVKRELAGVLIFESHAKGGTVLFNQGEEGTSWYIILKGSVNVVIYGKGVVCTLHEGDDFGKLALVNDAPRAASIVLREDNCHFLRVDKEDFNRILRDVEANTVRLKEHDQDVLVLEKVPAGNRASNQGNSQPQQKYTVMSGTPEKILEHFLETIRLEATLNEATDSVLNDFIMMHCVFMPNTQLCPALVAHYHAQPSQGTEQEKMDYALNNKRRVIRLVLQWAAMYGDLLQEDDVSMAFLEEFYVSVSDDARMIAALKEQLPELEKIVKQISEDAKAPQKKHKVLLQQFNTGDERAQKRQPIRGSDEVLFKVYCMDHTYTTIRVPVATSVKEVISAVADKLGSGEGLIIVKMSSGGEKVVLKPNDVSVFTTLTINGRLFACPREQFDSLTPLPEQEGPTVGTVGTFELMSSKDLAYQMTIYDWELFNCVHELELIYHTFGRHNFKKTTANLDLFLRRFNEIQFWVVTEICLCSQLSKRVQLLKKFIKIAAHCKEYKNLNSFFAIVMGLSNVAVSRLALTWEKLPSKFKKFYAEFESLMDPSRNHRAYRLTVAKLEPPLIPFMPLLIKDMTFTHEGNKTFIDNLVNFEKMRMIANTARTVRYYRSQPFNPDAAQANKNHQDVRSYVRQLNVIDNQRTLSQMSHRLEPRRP

[22] = target: Rap guanine nucleotide exchange factor 4 (Homo sapiens) (UniProt Q8WZA2); assay: Confirmatory qHTS for antagonist of cAMP-regulated guanine nucleotide exchange factor 4 (EPAC2) (AID 1645885); note: % is set by controls: 0 for no effect and ±100 for the full control effect; nearly all actives have a fitted effect of over 25% in size

CC(C)CN1CCCC2(CCN(C(=O)c3ccco3)CC2)C1
inactive: activity change, negative = inhibition [1] -0.809% | activity, negative = inhibition [2] 2.64% | Potency [3] > 46 µM | Potency [4] | Potency [5] | Potency [6] | Potency [7] | outcome [8]

COc1cc2ccc(=O)oc2cc1O
-21.2% and 0.189%: max response ([16]; measured here: lipid channel max response)
-18% and -2.53%: max response ([16]; measured here: cell count channel max response)
active: Potency [9] 5.01 µM and 12.6 µM
inactive: Potency [10] > 20.6 µM and > 46 µM | Potency [3] > 20.6 µM and > 46 µM | Potency [4] | Potency [5] | Potency [6] | Potency [11] | Potency [12] | Potency [13] | Potency [14] | outcome [15] | activity change, negative = inhibition ([16]; at 25.7 µM (top of the series)) -4.36% | activity change, negative = inhibition ([16]; at 57.5 µM (top of the series)) 6.76% | Potency [17] | outcome [18] | Potency [19] | Potency [20] | Potency [21] | Potency [22]
